Bioassay records as filed in PubChem.
Only some compounds are listed: those with a hit (about 12% of all), similar ones and a draw of the others.
Arbovirus inh: antivirals against arbovirus infection. AID 1251. arbovirus infection cell-based antiviral screen. 200,000 tested, 0.37% active. inhibition, % at 10 µM; in the data active = inhibition above about 30%
WT yeast gro inh: growth inhibition of WT yeast, mitochondrial fusion screen; mitochondrial fusion phenotypic screen, WT strain; inhibition, % at 10 µM; 190,000 tested, 2.1% active; AID 1362; in the data active = inhibition above about 58%; tested in S. cerevisiae
CHOP inh: CHOP inhibition in unfolded protein response | CHO-K1 CHOP-promoter luciferase, tunicamycin-induced, 15-18 h | inhibition, % at 10 µM | 220,000 tested, 3.8% active;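 active = compounds that reduced the stress-induced luciferase reporter signal by more than about 70% of percent inhibition, limit read from the data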;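 also: 0% = tunicamycin plus vehicle and 100% = wells without tunicamycin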
Lmaj promast: inhibitors of Leishmania major promastigote growth; Leishmania major promastigotes, resazurin fluorescence viability; inhibition, % at 10 µM; 200,000 tested, 9% active; in the data active = inhibition above about 50%;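 also: promastigotes grown with compound for 44 hours at 28 °C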
* = called active by the depositor; · = no result shown.

SMILES | Arbovirus inh | WT yeast gro inh | CHOP inh | Lmaj promast
O=C(NCC1COc2ccccc2O1)c1ccc(NC(=O)c2ccco2)cc1 (stereo not given) | -9 | -17 | -20 | 55*
Cc1c(C)c2cc(Cl)c(O)c(CN3CCCC(C)C3)c2oc1=O (stereo not given) | 5 | 66* | -18 | -4
C/C(=C\C=C\c1ccccc1)C(=O)c1c(C)cc(C)[nH]c1=O | 9 | 8 | 3 | -3
COc1cc2c(cc1NC(=O)COc1ccccc1OC)oc1ccccc12 | 4 | 2 | 46 | -3
Cc1nc(N)sc1C(=O)N/N=C/c1ccccc1[N+](=O)[O-] | 16 | 6 | -12 | 92*
Nc1c(C(=O)NC2CC2)c2nc3ccccc3nc2n1-c1ccc2c(c1)OCO2 | -15 | 7 | 25 | 97*
CCCCNc1ccc2nsnc2c1[N+](=O)[O-] | -6 | 5 | 10 | -6
O=C1c2ccccc2NC(c2ccc([N+](=O)[O-])cc2)N1O (stereo not given) | -19 | -16 | 40 | -4
Cc1ccc2nc(N(CCCN(C)C)C(=O)c3ccc(Br)s3)sc2c1 | -7 | 90* | 7 | 32
O=S(=O)(c1ccc(Br)cc1)N1CCCN(Cc2cccc(F)c2)CC1 | 16 | 56 | 27 | 86*
COc1ccc(C2c3[nH]c4ccccc4c3CCN2Cc2cccn2-c2ncccn2)cc1C (stereo not given) | -10 | 52 | 8 | 71*
O=C(CCCn1c(=S)[nH]c2ccsc2c1=O)Nc1ccc2c(c1)OCCO2 | -11 | -2 | 14 | -7
O=C(C(=O)N1CCN(c2cccc(Cl)c2)CC1)c1c[nH]c2ccccc12 | -2 | 30 | 58 | 3
CC(C)OC(=O)CC(=O)CSc1nc2c(cc1C#N)CCCC2 | -1 | -5 | 80* | -5
Cc1ccc(NC(=O)/C(=C/c2cccc([N+](=O)[O-])c2)NC(=O)C2CCCCC2)cc1 | 3 | 14 | 30 | 4
COCCn1cnnc1SCC(=O)Nc1cc(OC)c([N+](=O)[O-])cc1C | 12 | -8 | -11 | -3
CCCCN(CC)C(=O)Cn1c(=O)sc2ccccc21 | -5 | 2 | 21 | -6
COc1ccc(-c2ccccc2)cc1NCc1ccc(OC)c(OC)c1 | 14 | 39 | 10 | 99*
COc1ccc(CNc2nc(-c3cccnc3)nn2C(=O)CC(C)C)cc1 | 1 | 43 | 84* | -2
CN(C)c1ccc(C(=O)OCC(=O)NCC2CCCO2)cc1 (stereo not given) | 3 | 22 | 6 | -5
COCCn1c(-c2ccccc2)nc2oc3cc(OC)ccc3c(=O)c2c1=O | 1 | -7 | 10 | 22
CSCCC(NC(=O)c1ccc(Br)cc1)C(=O)O (stereo not given) | -1 | -14 | 5 | 80*
Nc1c(N=Nc2cccc(Cl)c2)c(=O)[nH]n1-c1ccccc1 | -3 | 18 | 72* | -2
CCN(CC)S(=O)(=O)c1ccc(C(=O)OCCN2C(=O)c3cccc4c(N5CCOCC5)ccc(c34)C2=O)cc1 | -7 | 5 | -18 | 21
Cc1nn(-c2ccccc2)c(N2CCCC2)c1/C=N/Nc1ccc(S(=O)(=O)Nc2ccccc2)cc1[N+](=O)[O-] | -16 | 2 | -5 | 97*
SMILES | Arbovirus inh | WT yeast gro inh | CHOP inh | Lmaj promast
O=C1c2ccccc2C(=O)N1CCc1c[nH]c2ccc(O)cc12 | 9 | -17 | -20 | -5
CN(Cc1ccccc1)c1ccc(N2C(=O)CCC2=O)cc1[N+](=O)[O-] | -3 | -11 | 5 | -6
Cn1c(=O)c2c(ncn2CC(=O)Nc2nccs2)n(C)c1=O | · | · | 0 | ·
CC(C)C(=O)Nc1cccc(S(=O)(=O)c2cccc(NC(=O)C(C)C)c2)c1 | -3 | -5 | 30 | 66*
Cc1ccc(Cn2cc(S(=O)(=O)c3ccc(Cl)cc3)c(=O)c3cc(F)ccc32)cc1 | -2 | 13 | 33 | 23
Nn1c(SCc2ccccn2)nncc1=O | -7 | -17 | -2 | -4
COc1ccc(C2CC(c3ccccc3)=NN2c2ccc(S(N)(=O)=O)cc2)cc1 (stereo not given) | -32 | 66* | 6 | 30
CCCC(=O)n1nc(-c2ccc(Cl)cc2)nc1SC | 3 | 16 | 78* | -6
Clc1ccc(Sc2ccc(/C=N/n3cnnc3)o2)cc1 | 11 | -10 | -2 | 66*
CCc1nnc(NS(=O)(=O)c2ccc(N=CC3=C(O)CC(C)(C)CC3=O)cc2)s1 | 0 | -2 | 24 | 0
COc1ccc(-c2csc(/C(C#N)=C/Nc3cc4oc5ccccc5c4cc3OC)n2)cc1 | -3 | 2 | -8 | -1
COc1ccc(NS(=O)(=O)c2cccc(NC(=O)NCCCl)c2)cc1 | 11 | 1 | 4 | 71*
CCC(=O)N1CCc2cc(S(=O)(=O)NCCN3CCC(C)CC3)ccc21 | 0 | 15 | 4 | 54*
CN1C/C(=C/c2ccsc2)C(=O)/C(=C/c2ccsc2)C1 | -26 | 4 | 17 | 100*
O=C(NCCOc1ccc(Cl)cc1)c1ccc2ccccc2n1 | 6 | 62* | -2 | -3
CCOc1ccc(-c2nc(CN3CCCCC3CCn3cccn3)c(C)o2)cc1 (stereo not given) | · | · | 6 | ·
Cc1ccsc1/C=N/NC(=O)CNC(=O)c1ccc(S(=O)(=O)N(C)C)cc1 | 0 | -6 | 12 | 52*
Brc1cccc(-c2nnc3n2CCCCC3)c1 | 3 | -5 | 25 | -3
CC1CCCC(NC(=O)COC(=O)CCSc2ccccc2)C1C (stereo not given) | 3 | -9 | -2 | -8
Cc1cc([N+](=O)[O-])cc(C)c1OCC(=O)N/N=C/c1ccc(OC(=O)c2ccccc2Br)cc1 | -6 | -5 | 14 | 85*
C=CCN1CC(C(=O)N2CCC(Cc3ccc(Cl)cc3)(C(=O)OCC)CC2)CC1=O (stereo not given) | · | · | 4 | ·
CCCC1CCC(c2ccc(C(=O)NN)cc2)CC1 (stereo not given) | -23 | 84* | 62 | 20
C=C(C)C1CC=C(CN2CCC(C(=O)OCC)CC2)CC1 (stereo not given) | -10 | 10 | 2 | 95*
Cc1cc(C(C)(C)C)ccc1OCCOCCN1CCCC1 | -24 | 20 | 8 | 96*
CC(C)S(=O)(=O)c1csc(NC(=O)Nc2cc(Cl)ccc2Cl)c1Cl | · | · | 15 | ·
SMILES | Arbovirus inh | WT yeast gro inh | CHOP inh | Lmaj promast
O=C(O)COC(=O)C1C(c2ccccc2)C(C(=O)O)C1c1ccccc1 (stereo not given) | 5 | -5 | -10 | -5
O=C1c2cccc(OCC(=O)N3CCCc4ccccc43)c2CCN1Cc1ccc(F)cc1 | -22 | 65* | 28 | 95*
COc1ccc(C(=O)NC(=S)NNC(=O)c2ccc(NC(C)=O)cc2)cc1Br | -6 | -7 | 33 | 77*
Cc1onc(-c2c(Cl)cccc2Cl)c1C(=O)ONC(=O)c1ccccc1 | · | · | 1 | ·
CCOC(=O)c1ccc(NC(=O)C(=O)NCC2(c3ccc(OC)cc3)CCOCC2)cc1 | · | · | 21 | ·
CCCCN(CCCC)S(=O)(=O)c1ccc(NC(=O)c2ccc([N+](=O)[O-])cc2Cl)cc1 | -10 | 23 | 45 | 100*
CCCC(C)C(=O)Nc1nc(C)c(-c2csc(Nc3ccc(Cl)cc3)n2)s1 (stereo not given) | -18 | 57 | 73* | 18
